Measured values from the supplement of paper PMC10646978.
± gives the standard deviation.

Tests used:
Conditions in all cases: modulator concentration 10 µM
[1] = tested on: RAW-Dual (murine macrophage reporter line); test: NF-kB reporter (SEAP) activity fold change vs agonist alone; higher = enhanced NF-kB activity
In short: (§1)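 Compound reached 10 μM final in each well by pin transfer, onto RAW-Dual murine macrophage reporter cells seeded at 50 000 per well in 384-well plates. After 1 hour at 37 °C, the cells were stimulated overnight with a PRR agonist. SEAP in the supernatant was read with QUANTI-Blue at 620 nm absorbance for NF-κB, and Lucia luciferase was read with QUANTI-Luc luminescence for IRF. Each signal was turned into fold change against the mean agonist-only control on the same plate, and two replicate plates were averaged with propagated errors.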

[2] = tested on: RAW-Dual (murine macrophage reporter line); test: IRF reporter (Lucia luciferase) activity fold change vs agonist alone; higher = enhanced IRF activity
In short: as §1

[3] = tested on: RAW-Dual (murine macrophage reporter line); test: viability score (confluency relative to resting cells, overnight) (fraction); higher = more viable, active = viable (0.7 or more)
In short: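 Compound was added at a final 10 μM to RAW-Dual macrophages in 384-well plates and left overnight. Confluency was imaged with IncuCyte, and two masks were generated in IncuCyte software over all imaged wells. Each viability score is confluency relative to resting cells, and a compound met the cutoff only when both masks were above 70% of resting cells.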

[4] = agonist: CpG ODN 1826 0.5 ug/mL

Compound | NF-kB reporter [1, 4] | NF-kB reporter ([1]; agonist: LPS 0.1 ug/mL) | NF-kB reporter ([1]; agonist: MPLA […]) | IRF reporter ([2]; agonist: 3'3'-cGAMP 10 ug/mL) | IRF reporter ([2]; agonist: LPS 0.1 ug/mL) | IRF reporter ([2]; agonist: MPLA […]) | viability score [3]
CCOC(=O)c1ccc2nc(NC(=O)c3ccco3)sc2c1 | 0.971 ± 0.079 | 0.876 ± 0.064 | 1.13 ± 0.14 | 0.996 ± 0.051 | 1.35 ± 0.19 | 1.58 ± 0.3 | 1.01 (active)
O=C(O)CCCNc1c(C(=O)Nc2ccc(Cl)cc2)cc([N+](=O)[O-])cc1[N+](=O)[O-] | 0.817 ± 0.065 | 0.813 ± 0.057 | 0.942 ± 0.049 | 0.629 ± 0.022 | 1.11 ± 0.12 | 1.42 ± 0.24 | 0.511 (inactive)
O=C(O)c1cc(O)c2ccccc2n1 | 1.23 ± 0.3 | 1.13 ± 0.11 | 1 ± 0.064 | 1.01 ± 0.057 | 1.21 ± 0.14 | 1.38 ± 0.14 | 0.991 (active)
O=S(=O)(c1cccc2ccccc12)n1cnc2ccccc21 | 1.1 ± 0.084 | 1.06 ± 0.11 | 0.998 ± 0.1 | 0.944 ± 0.089 | 1.26 ± 0.25 | 1.33 ± 0.26 | 1.01 (active)
COc1ccc(C2Nc3ccccc3-c3nnc(SCc4ccc(C)cc4)nc3O2)cc1C (centres undefined) | 0.964 ± 0.079 | 1.07 ± 0.086 | 0.919 ± 0.04 | 0.961 ± 0.13 | 0.992 ± 0.041 | 1.06 ± 0.15 | 1 (active)
CN(C)c1ccc(C=NN2C(=O)c3cccc4cccc(c34)C2=O)cc1 | 1 ± 0.21 | 1.1 ± 0.092 | 0.964 ± 0.11 | 1 ± 0.032 | 1.28 ± 0.23 | 1.36 ± 0.17 | 1 (active)
Cc1[nH]nc(-c2ccc(OCc3ccccc3)c(C)c2O)c1-c1cnn(-c2ccccc2)c1 | 0.892 ± 0.073 | 1.1 ± 0.077 | 0.784 ± 0.049 | 0.95 ± 0.026 | 1.58 ± 0.19 | 1.11 ± 0.095 | 1.01 (active)
CSc1nnc(CSc2nc(C)cc(C)n2)n1-c1cccc(C(F)(F)F)c1 | 0.958 ± 0.041 | 0.862 ± 0.071 | 1.17 ± 0.07 | 0.961 ± 0.053 | 1.36 ± 0.34 | 1.37 ± 0.44 | 0.953 (active)
O=[N+]([O-])c1ccc(OCC(O)CN2CCN(c3ccccc3)CC2)cc1 (centres undefined) | 0.91 ± 0.072 | 1.02 ± 0.059 | 0.964 ± 0.086 | 0.982 ± 0.024 | 1.42 ± 0.19 | 1.15 ± 0.15 | 1.01 (active)
COc1cc2c(cc1OC)C(=O)NC1(CCCC1)C2 | 1.24 ± 0.095 | 0.958 ± 0.073 | 0.959 ± 0.092 | 0.819 ± 0.05 | 0.872 ± 0.11 | 0.911 ± 0.17 | 1.02 (active)
NC(=O)c1cc2ccccc2oc1=NCc1ccccc1 | 0.907 ± 0.09 | 1.06 ± 0.067 | 0.91 ± 0.1 | 0.946 ± 0.023 | 1.16 ± 0.16 | 1.07 ± 0.22 | 1.01 (active)
CCCN1CCC(NCCc2ccc(Cl)cc2)CC1 | 1.18 ± 0.069 | 0.97 ± 0.081 | 1.1 ± 0.036 | 0.761 ± 0.028 | 0.994 ± 0.065 | 0.943 ± 0.11 | 0.995 (active)
Cc1ccc(NC(=O)c2ccccc2Oc2ccccc2)cc1 | 0.689 ± 0.055 | 1.1 ± 0.097 | 1.24 ± 0.059 | 0.881 ± 0.08 | 1.09 ± 0.14 | 1.76 ± 0.41 | 1 (active)
CSCCC(NC(C)=O)C(=O)N1CCc2nc3ccc(Cl)cn3c(=O)c2C1 (centres undefined) | 1.42 ± 0.35 | 0.918 ± 0.047 | 1.06 ± 0.12 | 1.01 ± 0.043 | 1.24 ± 0.17 | 1.29 ± 0.21 | 0.986 (active)
COc1ccc2c(c1)c(CC(=O)O)c(C)n2C(=O)c1ccc(Cl)cc1 | 1.23 ± 0.21 | 1.06 ± 0.16 | 0.951 ± 0.054 | 1.05 ± 0.034 | 1.25 ± 0.14 | 1.29 ± 0.1 | 1 (active)
CN(C)CCCN(C(=O)Cc1ccc(F)cc1)c1nc2ccc(Cl)cc2s1.Cl | 0.447 ± 0.029 | 0.503 ± 0.079 | 1.08 ± 0.1 | 0.799 ± 0.035 | 0.714 ± 0.066 | 2.19 ± 0.47 | 0.0615 (inactive)
CC(=O)N1CCc2ccc(NC(=O)C3(c4ccccc4)CCOCC3)cc2C1 | 0.91 ± 0.063 | 1 ± 0.082 | 1.4 ± 0.075 | 1.22 ± 0.06 | 1.28 ± 0.24 | 1.31 ± 0.54 | 0.979 (active)
Cc1cccc(N(CC(=O)Nc2ccc3c(c2)OCO3)S(C)(=O)=O)c1 | 0.716 ± 0.06 | 0.934 ± 0.068 | 1 ± 0.098 | 0.784 ± 0.04 | 1.19 ± 0.071 | 1.22 ± 0.13 | 1.02 (active)
COc1ccc(C(=O)Nc2cc(C)nc3c(C)cc(C)cc23)cc1OC | 0.763 ± 0.18 | 0.948 ± 0.054 | 0.838 ± 0.055 | 0.501 ± 0.038 | 0.767 ± 0.15 | 0.746 ± 0.07 | 0.589 (inactive)
Cc1ncn(CC(=O)N2CC(Oc3cccc(C(F)(F)F)n3)C2)c(=O)c1C | 0.986 ± 0.059 | 1.09 ± 0.086 | 0.9 ± 0.08 | 0.83 ± 0.12 | 1.21 ± 0.086 | 1.25 ± 0.097 | 1 (active)
COc1ccc(OC)c(-c2csc(NC(=O)C3CC3)n2)c1 | 1.11 ± 0.068 | 0.972 ± 0.08 | 1 ± 0.034 | 0.935 ± 0.043 | 1.01 ± 0.061 | 1.13 ± 0.12 | 0.994 (active)
Cc1nc2n(c(=O)c1CCN1CCC(c3noc4cc(F)ccc34)CC1)CCCC2O (centres undefined) | 1.11 ± 0.27 | 1.14 ± 0.071 | 0.997 ± 0.11 | 0.902 ± 0.038 | 1.26 ± 0.14 | 1.14 ± 0.11 | 1 (active)
Cc1cc(C(O)CCNC(=O)COc2cccc3c2OC(C)(C)C3)c(C)o1 (centres undefined) | 1.04 ± 0.099 | 1.01 ± 0.15 | 1.01 ± 0.055 | 0.883 ± 0.038 | 0.992 ± 0.051 | 0.94 ± 0.13 | 1 (active)
Cl.O=S(=O)(c1cccc2cnccc12)N1CCCNCC1 | 0.76 ± 0.1 | 1.01 ± 0.27 | 1.06 ± 0.06 | 0.825 ± 0.033 | 0.85 ± 0.15 | 0.558 ± 0.083 | 0.992 (active)
COc1ccc2c3c([nH]c2c1)C(=O)CCC3 | 1.43 ± 0.11 | 0.785 ± 0.066 | 1.12 ± 0.11 | 0.732 ± 0.067 | 0.561 ± 0.12 | 0.464 ± 0.11 | 0.843 (active)
Cc1ccc(CC(=O)N2CCNC(=O)C2(C)C)cc1C | 1.08 ± 0.11 | 1.07 ± 0.1 | 0.989 ± 0.031 | 0.865 ± 0.042 | 0.941 ± 0.044 | 0.87 ± 0.085 | 0.999 (active)
O=C(c1ccc(OC(F)(F)F)cc1)N1CCC(Oc2cccnn2)CC1 | 1.04 ± 0.094 | 1.25 ± 0.1 | 0.926 ± 0.049 | 1.03 ± 0.073 | 1.08 ± 0.065 | 1.15 ± 0.087 | 1.01 (active)
